21 compounds from PubChem BioAssay (NCATS) can be followed below.

Records with an inconclusive call do not appear. Unmarked numbers belong to inactive results. The source made the active and inactive calls. The call rests on the fitted dose curve; in most records, active means well fitted curve in the direction sought with a large enough effect; inconclusive means small, poorly fitted or top-dose-only effect, or another doubt; inactive means no such curve, though single readings can be large; an effect the other way counts as inactive or inconclusive.

Test [1] has as its target Metallo-beta-lactamase type 2 (Klebsiella pneumoniae) (UniProt C7C422). In words: qHTS to identify inhibitors of the New Delhi Metallo-beta-lactamase (NDM): assay validation screen against the NCATS LOPAC Collection (AID 1794843).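 Further: nitrocefin turnover by NDM-1 measured as 485 nm absorbance at plateau; on the % scale 0 is the no-effect control and ±100 the full control effect.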 In a few lines: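 Enzyme 2 nM final, 50 mM HEPES pH 7.0, 1 uM ZnSO4, 0.01% Tween20; cpds in DMSO, preincub w/ enzyme; + nitrocefin (50 uM stock); A485 at plateau; no-enzyme column as blank.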
Background: qHTS replaces the single test concentration by a dilution series.

Test [2] concerns the target Glutathione peroxidase 1 (Homo sapiens) (UniProt P07203). In words: Primary qHTS Assay for Inhibitors of Recombinant Selenoprotein Glutathione Peroxidase 1 (GPX1) (AID 1845191). Further: nearly all actives have a fitted effect of over 65% in size. On activity, negative = inhibition: on the % scale 0 is the no-effect control and ±100 the full control effect. The essentials:
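GR-coupled readout: NADPH consumption tracked by fluorescence, ex 340/em 450 nm, at t=0 and after 15 min at RT. Final mix 10 nM GPX1, 1 mM GSH, 0.5 mM CHP, 0.5 mM NADPH, 100 nM GR, 0.01% BSA, following 30 min enzyme–compound preincubation.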

The target in test [3] is Phospholipid hydroperoxide glutathione peroxidase GPX4 (Homo sapiens) (UniProt P36969). In words: Primary qHTS Assay for Inhibitors of Recombinant Selenoprotein Glutathione Peroxidase 4 (GPX4) (AID 1845192). Further: nearly all actives have a fitted effect of over 65% in size. The settings on record: outcome: dose series up to 50 µM unless noted. The essentials:
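Steps: GPX4 plus compound, 30 min RT; add GR/GSH/NADPH master mix; start with cumene hydroperoxide; read 340/450 nm fluorescence at 0 and 15 min. Finals were 200 nM GPX4, 1 mM GSH, 0.5 mM CHP, 0.5 mM NADPH, 100 nM GR.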

Test [4] in a line: qHTS profiling for inhibitors of Plasmodium falciparum proliferation (AID 504749). Further: nearly all actives have a fitted effect of over 60% in size. Further: potency means the concentration at half of the fitted maximal effect.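 On activity, negative = inhibition: 0% = DMSO vehicle and full inhibition = artemisinin control.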 To be noted: P. falciparum in erythrocytes, SYBR Green DNA, 72 h. In a few lines:
(§1)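 SYBR Green fluorescence (ex 485 nm, em 535 nm) reports parasite DNA after 72 h compound exposure of infected red cells at 0.3% parasitemia, 2.5% hematocrit; signal normalized to 0.29 uM artemisinin and vehicle wells.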

Test [5] deals with 3D7. Described as above. The settings on record: P. falciparum in erythrocytes, SYBR Green DNA, 72 h; series mostly up to 28.7 µM. The essentials:
as §1

Test [6] has as its system AA1029. The description is as above. The settings on record: P. falciparum in erythrocytes, SYBR Green DNA, 72 h; series mostly up to 28.7 µM. In a few lines: as §1
The test system of test [7] is AS120. The test is described as above. To be noted: P. falciparum in erythrocytes, SYBR Green DNA, 72 h; series mostly up to 28.7 µM. In a few lines:
as §1

Test [8] concerns ATS189. Described as above. The settings on record: P. falciparum in erythrocytes, SYBR Green DNA, 72 h; series mostly up to 28.7 µM. The essentials: as §1
Test [9] deals with ATS95. Described as above. To be noted: P. falciparum in erythrocytes, SYBR Green DNA, 72 h; series mostly up to 28.7 µM. In a few lines: as §1
Test [10] has as its system 7G8. The description is as above. To be noted: P. falciparum in erythrocytes, SYBR Green DNA, 72 h; series mostly up to 28.7 µM. In a few lines:
as §1

Setting [11] is: at 12.8 µM (top of the series), parasite line A.
Setting [12] is: at 12.8 µM (top of the series), parasite line B.
Where [13] appears, read: at 28.7 µM (top of the series), parasite line A.
Where [14] appears, read: at 28.7 µM (top of the series), parasite line B.

Metallo-beta-lactamase type 2 (Klebsiella pneumoniae), sequence (C7C422 whole entry, looked up): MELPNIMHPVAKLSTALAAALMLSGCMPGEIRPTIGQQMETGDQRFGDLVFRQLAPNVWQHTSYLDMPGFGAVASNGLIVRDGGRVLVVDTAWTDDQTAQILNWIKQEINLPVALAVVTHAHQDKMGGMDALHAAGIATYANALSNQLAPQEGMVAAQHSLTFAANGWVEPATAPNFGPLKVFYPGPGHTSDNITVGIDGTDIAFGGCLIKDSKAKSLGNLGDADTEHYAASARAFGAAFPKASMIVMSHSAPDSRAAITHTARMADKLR
Glutathione peroxidase 1 (Homo sapiens), sequence (P07203 whole entry, looked up): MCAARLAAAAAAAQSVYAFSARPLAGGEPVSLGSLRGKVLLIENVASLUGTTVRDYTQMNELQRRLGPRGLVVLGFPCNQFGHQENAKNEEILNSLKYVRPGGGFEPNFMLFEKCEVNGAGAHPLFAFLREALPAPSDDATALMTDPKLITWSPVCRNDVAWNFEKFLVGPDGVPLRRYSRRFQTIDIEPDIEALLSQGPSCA
Phospholipid hydroperoxide glutathione peroxidase GPX4 (Homo sapiens), sequence (P36969 whole entry, looked up): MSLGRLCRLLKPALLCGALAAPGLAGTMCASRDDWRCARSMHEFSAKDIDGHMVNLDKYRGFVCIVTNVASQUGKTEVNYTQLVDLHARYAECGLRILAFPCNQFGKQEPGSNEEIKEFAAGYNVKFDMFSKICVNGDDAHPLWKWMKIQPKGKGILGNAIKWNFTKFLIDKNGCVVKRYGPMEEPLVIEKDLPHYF

In the case of `CN1CCN(C2=Nc3ccccc3Oc3ccc(Cl)cc32)CC1`, the Potency result in test [1], in [2], in test [5], in test [6], in test [7] and in test [8] was “inactive” throughout. Further, the Potency result in [9] was “inactive”. In test [3], the outcome was inactive. Further, the values for the activity, negative = inhibition in test [4] (setting [11]) and in test [4] (setting [12]) were 4.87% and -8.95%, respectively.

Consider `COc1ccc(CCN(C)CCCC(C#N)(c2cc(OC)c(OC)c(OC)c2)C(C)C)cc1OC` (stereo not given), for which the Potency entry in test [1] and in test [2] was “inactive” throughout. In test [3], the result was inactive. The Potency in test [10] is 10 µM (active).

Turning to `CCCCNc1c(C(=O)OCC)c(C)nc2c1cnn2CC`, the Potency result in [1], in test [2], in test [5], in test [6], in [8] and in test [9] was “inactive” each time. The result in [3] was inactive. Moreover, the results for the activity, negative = inhibition in [4] (setting [13]) and in test [4] (setting [14]) were 2.9% and -6.97%, respectively.

For `CCOC(=O)C1=C(C)NC(C)=C(C(=O)OC)C1c1cccc([N+](=O)[O-])c1` (stereo not given), the Potency entry in test [1] and in test [2] was “inactive” each time. In addition, the outcome in test [3] was inactive. Also, the Potency was 10 µM (active) in test [10], 11.2 µM (active) in test [6] and 11.2 µM (active) in test [7].

On to `COCCCC/C(=N\OCCN)c1ccc(C(F)(F)F)cc1`, for which the Potency entry in test [1], in [2], in [5] and in test [8] was “inactive” throughout. The outcome in test [3] was inactive. In addition, in [4] (setting [13]), the activity, negative = inhibition was -21.1%. In addition, the Potency in [10] was 10 µM (active).

Regarding `Fc1ccc(C(c2ccc(F)cc2)N2CCN(C/C=C/c3ccccc3)CC2)cc1`, the Potency entry in test [1] and in test [2] was “inactive” in each case. Further, in test [3], the result was inactive. Besides, the results for the Potency in test [10] and in test [7] were 4.47 µM (active) and 10 µM (active), respectively.

On to `CC(C)(C)c1ccc(C(=O)CCCN2CCC(OC(c3ccccc3)c3ccccc3)CC2)cc1`, for which the Potency entry in test [1] and in test [2] was “inactive” each time. The result in [3] was inactive. The Potency in test [4] (parasite line A) was 10 µM (active); in [5], 7.94 µM (active); in [10], 3.55 µM (active); in test [6], 10 µM (active); in [7], 6.31 µM (active); in [8] it was 10 µM (active). Further, in [9], the Potency is 8.91 µM (active).

Turning to `O=C(O)CP(=O)(O)O`, the Potency result in test [2], in [5], in test [10], in test [6], in test [7] and in test [8] was “inactive” in each case. Besides, the Potency result in test [9] is “inactive”. The outcome in test [3] was inactive. The results for the activity, negative = inhibition in test [4] (setting [13]) and in test [4] (setting [14]) were 3.45% and -17.2%, respectively.

For `CN(C)CCOC(=O)COc1ccc(Cl)cc1`, the Potency entry in [1], in test [2], in test [10], in test [6], in test [7] and in [8] was “inactive” throughout. The Potency result in test [9] is “inactive”. For the same compound, the outcome in test [3] was inactive. In addition, the activity, negative = inhibition is 18.7% in test [4] (setting [11]) and -4.94% in test [4] (setting [12]).

As to `c1ccc2c(c1)CCCC2C1=NCCN1` (stereo not given), the Potency result in test [2] is “inactive”. Besides, the outcome in [3] was inactive.

Take `OC(CCN1CCCCC1)(c1ccccc1)C1CCCCC1` (stereo not given): the Potency entry in [1], in test [2], in [5] and in test [8] was “inactive” each time. The result in [3] was inactive. Further, the activity, negative = inhibition in test [4] (setting [13]) was -22%; in [4] (setting [14]) it was -4.19%. Besides, the Potency in [10] was 8.91 µM (active).

Turning to `CN(C)C/C=C(/c1ccc(Br)cc1)c1cccnc1`, the Potency result in [1], in test [2], in [5] and in [8] was “inactive” in each case. Also, the outcome in [3] was inactive. Moreover, the activity, negative = inhibition in [4] (setting [13]) was -2.53%. Further, in test [10], the Potency is 8.91 µM (active).

On to `NC(Cc1ccc(Cl)cc1)C(=O)O` (stereo not given), for which the Potency result in test [1], in test [2], in test [5], in test [6], in test [7] and in test [8] was “inactive” throughout. Besides, in [9], the Potency entry is “inactive”. The result in test [3] was inactive. Moreover, the activity, negative = inhibition is 17.3% in test [4] (setting [13]) and 7.34% in test [4] (setting [14]).

Regarding `CN(C)CCN(Cc1cccs1)c1ccccn1`, the Potency entry in test [1], in test [2] and in test [5] was “inactive” throughout. Besides, the result in test [3] was inactive. Moreover, the figures for the activity, negative = inhibition in [4] (setting [13]) and in test [4] (setting [14]) were 5.46% and 6.28%, respectively. For the same compound, the Potency in test [6] is 10 µM (active); in test [7] it was 12.6 µM (active).

For `Cc1nc2sccn2c(=O)c1CCN1CCC(=C(c2ccc(F)cc2)c2ccc(F)cc2)CC1`, the Potency entry in [1] and in [2] was “inactive” in each case. In [3], the outcome was inactive. Besides, the Potency in test [10] was 10 µM (active); in test [7] it was 11.2 µM (active).

Regarding `COCCOC(=O)C1=C(C)NC(C)=C(C(=O)OC(C)C)C1c1cccc([N+](=O)[O-])c1` (stereo not given), the Potency entry in test [1] and in test [2] was “inactive” in each case. The result in test [3] was inactive. The Potency in test [10] is 11.2 µM (active); in [7] it was 7.94 µM (active).

In the case of `C[C@]12CCC(=O)C=C1CC[C@@H]1[C@@H]2CC[C@@]2(C)[C@H]1CC[C@]2(O)C(=O)CO`, the Potency result in test [1], in [2], in test [5], in test [6], in [7] and in test [8] was “inactive” throughout. Moreover, the Potency result in test [9] is “inactive”. The result in test [3] was inactive. The activity, negative = inhibition in test [4] (setting [13]) is -9.28%; in [4] (setting [14]) it was 20.5%.

Turning to `O=C1CC2(CCCC2)CC(=O)N1CCCCN1CCN(c2ncccn2)CC1`, the Potency result in test [1], in [2], in [5], in test [6], in test [7] and in test [8] was “inactive” throughout. Besides, in test [9], the Potency entry is “inactive”. The result in test [3] was inactive. Further, the activity, negative = inhibition is 11.6% in test [4] (setting [13]) and 9.29% in test [4] (setting [14]).

Regarding `CCN(CC)CCOCCOC(=O)C1(c2ccccc2)CCCC1`, the Potency result in test [2] and in test [6] was “inactive” throughout. Moreover, the result in test [3] was inactive. For the same compound, the Potency in test [10] was 1.78 µM (active); in test [7], 12.6 µM (active); in test [8], 7.08 µM (active); in test [9] it was 11.2 µM (active).

For `Cc1ccc(/C(=C\CN2CCCC2)c2ccccn2)cc1`, the Potency entry in [2] is “inactive”. In [3], the result was inactive.

For `C#CCN(C)CCCOc1ccc(Cl)cc1Cl`, the Potency entry in test [1], in [2], in [5], in test [6], in test [7] and in test [8] was “inactive” throughout. The Potency entry in test [9] was “inactive”. For the same compound, the result in [3] was inactive. In addition, the activity, negative = inhibition was 6.5% in test [4] (setting [13]) and 12.2% in test [4] (setting [14]).
